Inconclusive results are not listed. Active and inactive are the calls of the source. Unless noted, calls follow the shape of the full dose curve.

This is an account of results in PubChem BioAssay (NCATS).

A short description of assay [1]: qHTS for Inhibitors of the Functional Ribonucleoprotein Complex (vRNP) of Lassa (LASV) Arenavirus: LASV Primary Screen - GLuc reporter signal (AID 1347082; calls by dose curve; tested in HEK293 reporter line; also: % is scaled to controls: 0 for no effect and ±100 for the full control effect; nearly all actives have a fitted effect of over 60% in size).
Assay [2] in a line: qHTS for Inhibitors of the Functional Ribonucleoprotein Complex (vRNP) of Lassa (LASV) Arenavirus: Viability assay - alamar blue signal for LASV Primary Screen (AID 1347083; calls by dose curve; tested in HEK293 reporter line; also: % is scaled to controls: 0 for no effect and ±100 for the full control effect; nearly all actives have a fitted effect of over 80% in size). A general note: In qHTS, concentration-response curves come from the screen itself.
The nature of assay [3]: qHTS for Inhibitors of the Functional Ribonucleoprotein Complex (vRNP) of Lymphocytic Choriomeningitis Arenaviruses (LCMV): Viability assay - alamar blue signal for LCMV Primary Screen (AID 1347085; calls by dose curve; tested in HEK293 reporter line; also: % is scaled to controls: 0 for no effect and ±100 for the full control effect; nearly all actives have a fitted effect of over 80% in size).
In assay [4] the target is Nucleoprotein (Lymphocytic choriomeningitis virus (strain Armstrong)) (UniProt P09992). Briefly: qHTS for Inhibitors of the Functional Ribonucleoprotein Complex (vRNP) of Lymphocytic Choriomeningitis Arenaviruses (LCMV): LCMV Primary Screen - GLuc reporter signal (AID 1347086). Also: % is scaled to controls: 0 for no effect and ±100 for the full control effect; nearly all actives have a fitted effect of over 70% in size.
Sequence of Nucleoprotein (Lymphocytic choriomeningitis virus (strain Armstrong)) (P09992 whole entry, looked up): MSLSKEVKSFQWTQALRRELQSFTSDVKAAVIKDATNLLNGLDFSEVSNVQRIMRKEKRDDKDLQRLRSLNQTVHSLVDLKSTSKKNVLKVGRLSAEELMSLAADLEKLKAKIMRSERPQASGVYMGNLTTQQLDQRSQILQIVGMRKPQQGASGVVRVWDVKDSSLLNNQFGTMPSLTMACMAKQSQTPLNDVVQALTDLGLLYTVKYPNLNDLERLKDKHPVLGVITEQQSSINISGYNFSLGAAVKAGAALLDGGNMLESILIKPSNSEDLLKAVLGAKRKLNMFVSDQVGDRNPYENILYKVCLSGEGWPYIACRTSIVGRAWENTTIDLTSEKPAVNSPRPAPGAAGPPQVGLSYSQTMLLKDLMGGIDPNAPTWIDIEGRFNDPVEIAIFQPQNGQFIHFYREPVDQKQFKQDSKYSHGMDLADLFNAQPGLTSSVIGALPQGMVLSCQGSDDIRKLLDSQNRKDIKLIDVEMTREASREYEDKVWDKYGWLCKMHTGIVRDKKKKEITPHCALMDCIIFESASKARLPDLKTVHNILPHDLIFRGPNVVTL
Assay [5] can be described thus: Primary qHTS for inhibitors of SARS-S pseudo-typed particle cell entry (AID 1479145). Also: nearly all actives have a fitted effect of over 45% in size.
Assay [6] in a line: Primary qHTS for Huh7 cytotoxicity: counterscreen for inhibitors of MERS-S pseudotyped particle cell entry (AID 1479147). As to conditions: outcome: dose series up to 57.1 µM unless noted.
A short description of assay [7]: Primary qHTS for inhibitors of MERS-S pseudo-typed particle cell entry (AID 1479149). Also: nearly all actives have a fitted effect of over 60% in size. As to activity change, negative = inhibition: % is scaled to controls: 0 for no effect and ±100 for the full control effect.
A short description of assay [8]: Primary qHTS for Vero E6 cytotoxicity: counterscreen for inhibitors of SARS-S pseudo-typed particle cell entry (AID 1479150). As to activity change, negative = cytotoxicity: % is scaled to controls: 0 for no effect and ±100 for the full control effect. As to conditions: outcome: dose series up to 57.1 µM unless noted.
A short description of assay [9]: Confirmatory qHTS to identify inhibitors of SARS-CoV-2 cell entry (AID 1645844). Also: potency is read from the fitted curve at half-maximal effect; nearly all actives have a fitted effect of over 45% in size. An outline of the steps:
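HEK293-ACE2 cells were pretreated 1 h with compound, then infected with MLV-based pseudoparticles bearing C-terminally truncated Wuhan-Hu-1 spike for 48 h at 37C; luciferase luminescence normalized to spike PP and bald PP wells.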

A short description of assay [10]: Cytotoxicity counterscreen for inhibitors of SARS-CoV-2 cell entry (AID 1645845). Also: nearly all actives have a fitted effect of over 50% in size. As to activity change, negative = cytotoxicity: % is scaled to controls: 0 for no effect and ±100 for the full control effect. An outline of the steps:
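HEK293-ACE2 cells (Expi293F stably expressing human ACE2) seeded overnight, then compound for 1 h plus 48 h at 37C. Viability as ATP content by luminescence; normalized to wells with cells and media-only wells.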

Assay [11] in a line: Primary qHTS to identify inhibitors of SARS-CoV-2 cell entry (AID 1645846). Also: nearly all actives have a fitted effect of over 45% in size. The gist of the method: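 HEK293-ACE2 (Expi293F, stable hACE2), 1500 cells/well, o/n 37C; cpd 23 nL pin, 1 h; MLV-PP w/ SARS-CoV-2-S (Wuhan-Hu-1, Δ19 C-term); 48 h 37C; Bright-Glo luminescence; normalized vs S-PP and bald PP.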
The target of assay [12] is Nuclear receptor subfamily 1 group I member 3 (Homo sapiens) (UniProt Q14994). As to the kind of experiment: Primary qHTS for antagonist of constitutive androstane receptor (CAR) against the NCATS DSHEA and TCM libraries (AID 1794836; active = well fitted curve in the direction sought with a large enough effect; an effect the other way counts as inactive or inconclusive;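 also: HepG2 cells stably expressing hCAR with CYP2B6 luciferase reporter stimulated by CITCO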). The gist of the method: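 HepG2-CYP2B6-hCAR cells, attached 5 h, given compounds plus CITCO agonist […], incubated 24 h at 37 C. Luciferase luminescence read, multiplexed with CellTiter-Fluor viability (Ex/Em 405/540 nm).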
Sequence of Nuclear receptor subfamily 1 group I member 3 (Homo sapiens) (Q14994 whole entry, looked up): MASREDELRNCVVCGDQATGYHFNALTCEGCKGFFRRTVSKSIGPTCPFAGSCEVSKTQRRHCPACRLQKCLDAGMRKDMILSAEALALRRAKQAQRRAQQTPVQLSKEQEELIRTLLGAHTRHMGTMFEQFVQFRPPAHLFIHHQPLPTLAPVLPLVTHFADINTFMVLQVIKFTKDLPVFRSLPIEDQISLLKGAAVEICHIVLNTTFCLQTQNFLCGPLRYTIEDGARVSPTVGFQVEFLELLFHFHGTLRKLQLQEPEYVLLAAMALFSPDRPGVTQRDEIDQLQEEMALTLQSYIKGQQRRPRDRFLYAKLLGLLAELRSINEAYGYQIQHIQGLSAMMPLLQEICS

The nature of assay [13]: KB-8-5-11 P-gp reporter qHTS against the NCATS DSHEA and TCM libraries (AID 1919977; active = well fitted curve in the direction sought with a large enough effect; an effect the other way counts as inactive or inconclusive; also: 0% is about no effect). The gist of the method: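 CellTiter-Glo luminescence after ~72 h exposure at 37C gave viability of KB-8-5-11 cells, the P-gp-overexpressing subline. Substances were titrated; colchicine was omitted from assay medium.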
Assay [14] can be described thus: qHTS for inhibitors of Rabies Virus screened against the NCATS CANVASS Library (AID 1347402). Also: 0% is about no effect.
Assay [15] can be described thus: Validation screen for inhibitors of Lassa infection (AID 463096). Also: % is scaled to controls: 0 for no effect and ±100 for the full control effect.
Assay [16] is described as follows: Inducers of the Endoplasmic Reticulum Stress Response (ERSR) in human glioma: Validation (AID 504836; active = well fitted curve in the direction sought with a large enough effect; an effect the other way counts as inactive or inconclusive; also: 0% is about no effect). The gist of the method: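 Stably transfected U87-MG glioma cells carrying a GRP78-based luciferase sensor; 16 h compound incubation. Luminescence end-point read 10 min after Bright-Glo addition at room temperature.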
[17] abbreviates: activity change, negative = inhibition: at 57.1 µM (top of the series) unless noted.

For the compound `CO[C@H]1C(=O)[C@]2(C)[C@@H](OC)C[C@H]3OC[C@@]3(OC(C)=O)[C@H]2[C@H](OC(=O)c2ccccc2)[C@]2(O)C[C@H](OC(=O)[C@H](O)[C@@H](NC(=O)OC(C)(C)C)c3ccccc3)C(C)=C1C2(C)C`, the Potency entry in assay [1], in assay [2], in [3], in [4], in assay [5] and in assay [7] was “inactive” throughout. Also, the Potency result in assay [10] was “inactive”. Besides, the result in assay [6] and in assay [8] was inactive. For the same compound, in assay [9], the Potency was 48.2 nM (active). Also, the activity change, negative = inhibition in assay [11] (setting [17]) is -81.7%.
Turning to `CCCCCCCC(=O)O`, the Potency entry in assay [1], in assay [2], in [3], in assay [4], in [5] and in [7] was “inactive” each time. For the same compound, the Potency entry in [10] and in assay [12] was “inactive” throughout. Moreover, the compound was classed as inactive in [6], in assay [8] and in assay [13]. The activity change, negative = inhibition in [11] (setting [17]) is 1.02%.
As to `O=C(O)Cc1c[nH]c2ccccc12`, the Potency entry in [1], in assay [2], in [3] and in assay [4] was “inactive” each time. For the same compound, the outcome in [14] was inactive.
With `CCOC(=O)[C@@H](N)Cc1ccc(-c2cc(O[C@H](c3ccc(Cl)cc3-n3ccc(C)n3)C(F)(F)F)nc(N)n2)cc1`, the Potency result in [1], in assay [2], in assay [3], in assay [4], in assay [5] and in assay [7] was “inactive” throughout. For the same compound, the Potency entry in assay [10] was “inactive”. In addition, the result in assay [6] and in assay [8] was inactive.
Consider `CC(=O)O[C@H]1CC2(C)[C@@H](C[C@@H](O)[C@H]3[C@@]4(C)CC[C@@H](O)[C@@H](C)[C@@H]4CC[C@@]32C)C1=C(CCC=C(C)C)C(=O)O` (some centres not stated), for which the Potency result in assay [15], in assay [1], in assay [2], in assay [3], in assay [4] and in assay [5] was “inactive” throughout. For the same compound, the Potency result in [7] and in [10] was “inactive” in each case. In addition, the result in assay [16], in [6] and in [8] was inactive. Further, the activity change, negative = inhibition in assay [11] (setting [17]) is -17.3%.
With `c1cc(CN2CCCNCCNCCCNCC2)ccc1CN1CCCNCCNCCCNCC1`, the Potency entry in assay [1], in assay [2], in assay [3], in assay [4] and in assay [10] was “inactive” each time. The activity change, negative = inhibition is -15.1% [at 5.34 µM] (inactive) in [5]; -25.3% in assay [11] (SARS-CoV-2 pseudovirus cell entry assay, luminescence, at 5.25 µM (top of the series)); -51.7% in assay [11] (SARS-CoV-2 pseudovirus cell entry assay, luminescence, at 57.1 µM (top of the series)). For the same compound, the outcome in assay [6], in assay [7] and in [8] was “inactive [at 5.34 µM]” throughout.
Take `CC(C=CC=C(C)C=CC1=C(C)CCCC1(C)C)=CC=CC=C(C)C=CC=C(C)C=CC1=C(C)CCCC1(C)C`: the Potency entry in [1], in assay [2], in [3] and in assay [4] was “inactive” in each case. The outcome is “inactive [at 0.573 µM]” in assay [5], “inactive [at 0.573 µM]” in assay [6], “inactive [at 0.573 µM]” in [7] and “inactive [at 0.702 µM]” in assay [10]. Moreover, the activity change, negative = cytotoxicity in assay [8] was 0.415% [at 0.573 µM] (inactive). Further, the activity change, negative = inhibition in assay [11] (setting [17]) was -7.48% [at 0.702 µM].
As to `CC1=C(/C=C/C(C)=C/C=C/C(C)=C/C=C/C=C(C)/C=C/C=C(C)/C=C/C2=C(C)C[C@@H](O)CC2(C)C)C(C)(C)C[C@H](O)C1`, the Potency result in assay [1], in assay [2], in assay [3], in [4], in [5] and in assay [7] was “inactive” each time. Besides, the Potency result in assay [10] was “inactive”. The outcome in assay [6] and in assay [8] was inactive.
For `CC1=C(/C=C/C(C)=C/C=C/C(C)=C\C(=O)O)C(C)(C)CCC1`, the Potency result in assay [15], in assay [1], in assay [2], in assay [3], in assay [4] and in assay [5] was “inactive” in each case. Further, the Potency result in assay [7], in assay [10] and in assay [11] (setting [17]) was “inactive” each time. The compound was called inactive in assay [16], in [6] and in [8]. In addition, the activity change, negative = inhibition in assay [11] (setting [17]) is -7.39%.
